The values that follow come from PubChem BioAssay (NCI).

The panel holds about 83,000 compounds, 20% with a hit somewhere; the sample as a whole holds those more often.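 Each cell line was grown in a 96-well plate and treated with one concentration of compound for 48 hours. Values below 10 were considered active.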 Unmarked numbers belong to inactive results. The source made the active and inactive calls.

Experiment in all cases: NCI-60 one-dose screen, 48 h (100 = growth as untreated, 0 = no growth, -100 = all killed)
Common to all, as to settings: 10 µM unless noted

Assay [1] deals with DU-145 prostate.
The test system of assay [2] is K-562 leukemia.
For assay [3], the system named is MALME-3M melanoma.
In assay [4] the test system is MDA-MB-231 breast.
Assay [5] concerns RXF 393 renal.
Assay [6] has as its system SF-295 CNS.
The subject of assay [7] is SF-539 CNS.
Assay [8] has as its system UACC-257 melanoma.
The test system of assay [9] is SF-268 CNS.
The test system of assay [10] is M14 melanoma.

Take `NC(N)=N/N=C/c1cccc(Br)c1`: the growth was 118% in assay [1]; 93.6% in assay [2]; 100% in assay [3]; 105% in assay [4]; 95.8% in assay [5]; 99.3% in assay [6]. The growth in assay [7] is 101%; in assay [8] it was 106%.

As to `CCCCCCCCc1ccc(CCC(N)(CO)CO)cc1`, the growth in assay [1] is 3.12% (active); in [2] it was -25.2% (active); in assay [3], 26.2%; in assay [4] it was -24.1% (active); in [9], 20.3%; in [6] it was 67.9%. In addition, the growth in assay [7] is 17.3%; in [8], 53.7%.

As for `O=c1[nH]c(=S)[nH]c(O)c1/C=C1\C=Nc2ccccc21`, the growth in assay [1] is 108%; in assay [2] it was 99.4%; in assay [3], 99.5%; in assay [4], 64.5%; in assay [9], 70%; in assay [6], 43%. The growth was 94.2% in assay [7], 80.5% in assay [8] and 92.3% in assay [10].

As to `CNc1ccc(Nc2ccc(S(=O)(=O)O)cc2)c2c1C(=O)c1ccccc1C2=O`, the growth in [1] was 112%; in assay [2], 101%; in assay [3], 110%; in assay [4], 111%; in assay [5], 104%; in [9] it was 114%. Moreover, the results for the growth in assay [7], in assay [8] and in assay [10] were 101%, 107% and 112%, respectively.

For `O=C(/C=C/c1ccc(Cl)cc1)c1ccc(Cl)cc1`, the growth in [1] was 101%; in assay [2], 73.9%; in assay [3] it was 91.8%; in assay [4], 118%; in [5], 96%; in [9], 98.3%. Moreover, the figures for the growth in assay [7], in [8] and in [10] were 104%, 103% and 100%, respectively.

For the compound `O=C1CSC(c2ccccc2Cl)N1c1nnc(-c2ccncc2)o1` (configuration not stated), the growth in assay [1] was 106%; in assay [2] it was 104%; in assay [3], 120%; in assay [4], 97.7%; in assay [5], 101%; in assay [9] it was 99.5%. Also, the growth in [8] is 98.2%; in assay [10], 96.8%.

On to `N#CCc1ncc(-c2ccc(C(F)(F)F)cc2)c(NC2CCCCCC2)n1`, for which the growth in [1] is 28.5% [100 µM]; in assay [2], 4.45% [100 µM] (active); in assay [3], 25.7% [100 µM]; in assay [4], 37.4% [100 µM]; in assay [5], 36.4% [100 µM]; in assay [9], 30.5% [100 µM]. Besides, the growth is 67.2% [100 µM] in [7], 23.3% [100 µM] in [8] and 19% [100 µM] in [10].

As for `CCOC(=O)C1CCCN1C(=O)C1(NC(C)=O)CCCC1` (configuration not stated), the growth was 103% in assay [1]; 110% in [2]; 96.7% in assay [3]; 121% in assay [4]; 110% in assay [5]; 104% in [6]. Besides, the values for the growth in assay [7], in [8] and in [10] were 95.8%, 102% and 95.2%, respectively.

In the case of `Cc1c([C@H](C(Cl)Cl)[C@H](O)[C@H]2C[C@H](C)C(=O)O2)ccc2c1C(=O)[C@H]1[C@H]2C[C@@H](Br)[C@@]23O[C@@H](CO[C@H]2O)CC13C` (some centres not stated), the growth was -34.9% (active) in assay [1]; 7.69% (active) in assay [2]; 77.9% in assay [3]; 4.9% (active) in [4]; 15.5% in [5]; 33% in [9]. In addition, the values for the growth in [8] and in assay [10] were 61.9% and 33.2%, respectively.

On to `CC(=N\N=C(N)N)/C(=N/N=C(N)N)c1ccccc1`, for which the growth in assay [1] is 51.7%; in [2], 91.3%; in assay [3], 99.2%; in [4], 116%; in assay [5], 104%; in assay [6], 99.1%. Besides, the growth in assay [7] is 74.6%; in [8], 93.2%; in assay [10], 88.6%.

As to `CC(CCN1CCN(CCC(C)CC(C)(C)C)C1CC(C)CC(C)(C)C)CC(C)(C)C` (configuration not stated), the growth is 103% in assay [1]; 58.2% in assay [2]; 99.2% in assay [3]; 105% in [4]; 91.5% in [9]; 114% in [6]. In addition, the figures for the growth in assay [7], in assay [8] and in assay [10] were 91.5%, 107% and 100%, respectively.

Consider `C=C(C)C(C(=O)OCC)(C(=O)OCC)C(C)C`, for which the growth in assay [1] is 120%; in assay [2] it was 116%; in [3], 110%; in assay [4], 112%; in assay [5], 112%; in assay [9], 112%. Moreover, the figures for the growth in [7], in assay [8] and in [10] were 105%, 107% and 110%, respectively.

Turning to `O=C(CN1CCN(c2cccc(Cl)c2)CC1)N1CCN(c2nnc(-c3ccc(Cl)cc3)c(-c3ccc(Cl)cc3)n2)CC1`, the growth in [1] was 94.8%; in [2], 38.8%; in assay [3], 105%; in assay [4], 86.8%; in assay [9], 89.8%; in [6], 84.3%. The growth in assay [7] was 74.4%; in assay [10], 106%.
